aSyn UTR act = Activators via SNCA 5'UTR binding, MLPCN; alpha-synuclein 5'UTR reporter, activators screen; activity score, % (tested at 7.5 µM), hits read low; 300,000 tested, 7.1% active; AID 1814; in the data active = activity score below about -60%
Hits are given with their value; i = inactive. Only a sample is shown.

SMILES | aSyn UTR act
Cc1cc(C)c(NC(=O)NC(=O)c2cccc(F)c2)c(C)n1 | -69.1
CCOC(=O)c1sc(NC(=S)NC(=O)C23CC4CC(CC(C4)C2)C3)cc1C | -104
O=C(N/N=C/c1c(O)ccc2ccccc12)c1[nH]ncc1Br | i
COc1ccc(Br)cc1/C=N/Nc1cccc(C(=O)O)c1 | -76
Cc1cc(O)c(NC(=O)c2cc([N+](=O)[O-])ccc2Cl)cc1C | -106
COc1ccc(CC(=O)O/N=C(\N)c2ccc(OC)cc2)cc1 | -86
COc1cc(-c2noc(C)c2/C=C/c2ccc(OC(C)=O)cc2)cc(OC)c1OC | i
CCOc1ccc2nc(NC(=O)C3(C)CC3(Br)Br)sc2c1 (stereo unspecified) | -128
O=C(CSc1ccc(-c2ccco2)nn1)c1ccccc1 | -87.8
COc1cc(/C=N/NC(=O)c2cccc([N+](=O)[O-])c2)ccc1OCc1ccc(C)cc1 | -99
COc1ccc(OC)c(NC(=O)c2cc(-c3cc(C)ccc3O)n[nH]2)c1 | -104
CCn1cnc2cc(NCc3ccc(OC)cc3)ccc21 | -100.7
CCOc1ccc2nc3cc(NCc4ccc(OC)cc4)ccc3c(N)c2c1 | i

Source: PubChem (Broad Institute)
